Experimental data published in PubChem BioAssay (NCATS).
Values joined by “and” are separate entries in the source; they are usually repeats but may differ in a detail not shown here. Identical values can stand only once. Results filed as inconclusive are left out. Active and inactive are the calls of the source. Unless noted, calls come from the whole dose curve; as a rule, active = well fitted curve in the direction sought with a large enough effect; inconclusive = small, poorly fitted or top-dose-only effect, or another doubt; inactive = no such curve, though single readings can be large; an effect the other way counts as inactive or inconclusive.

What was measured:
NIH3T3 = test: qHTS assay to identify novel small-molecules to repurpose for Merkel cell carcinoma treatment (AID 1296009); details: MCC and control cell lines, CellTiter-Glo viability, 72 h; at 44.8 µM (top of the series) unless noted; note: nearly all actives have a fitted effect of over 60% in size; note: potency is the fitted concentration of half-maximal effect
Summary of the method: (§1)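 Viability readout: ATP luminescence (CellTiter-Glo) after 72 hr drug exposure at 37 degree celsius. Dose-response format was 8 points for NPC and 11 points for MIPE; data normalized to in-plate controls.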

UISO = test: as above; details: MCC and control cell lines, CellTiter-Glo viability, 72 h; series mostly up to 46 µM
Summary of the method: as §1

C33A = test: Primary qHTS to identify gynecologic anti-cancer compounds using libraries of approved drugs and bioactive compounds (AID 1345084); details: Gynecologic cancer cell panel viability, ATPlite luminescence, 48 h; series mostly up to 57.5 µM; note: nearly all actives have a fitted effect of over 55% in size; note: potency is the fitted concentration of half-maximal effect
Summary of the method: (§2)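 ATP-based viability (ATPlite), 1,000 cells/well, 16 h pre-incubation, 48 h compound at 37 C, 5% CO2, 15 min RT before read.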

CAOV3 = test: as above; details: Gynecologic cancer cell panel viability, ATPlite luminescence, 48 h; series mostly up to 57.5 µM
Summary of the method: as §2

CASKI = test: as above; details: Gynecologic cancer cell panel viability, ATPlite luminescence, 48 h; series mostly up to 57.5 µM
Summary of the method: as §2

Es-2 = test: as above; details: Gynecologic cancer cell panel viability, ATPlite luminescence, 48 h; series mostly up to 57.5 µM
Summary of the method: as §2

HeLa = test: as above; details: Gynecologic cancer cell panel viability, ATPlite luminescence, 48 h; series mostly up to 57.5 µM
Summary of the method: as §2

Hek293T = test: as above; details: Gynecologic cancer cell panel viability, ATPlite luminescence, 48 h, control line for the selectivity index; series mostly up to 57.5 µM
Summary of the method: as §2

JEG-3 = test: as above; details: Gynecologic cancer cell panel viability, ATPlite luminescence, 48 h; series mostly up to 57.5 µM
Summary of the method: as §2

OV90 = test: as above; details: Gynecologic cancer cell panel viability, ATPlite luminescence, 48 h; series mostly up to 57.5 µM
Summary of the method: as §2

PA-1 = test: as above; details: Gynecologic cancer cell panel viability, ATPlite luminescence, 48 h; series mostly up to 57.5 µM
Summary of the method: as §2

SKOV3 = test: as above; details: Gynecologic cancer cell panel viability, ATPlite luminescence, 48 h; series mostly up to 57.5 µM
Summary of the method: as §2

Tov-21-G = test: as above; details: Gynecologic cancer cell panel viability, ATPlite luminescence, 48 h; series mostly up to 57.5 µM
Summary of the method: as §2

Tov112D = test: as above; details: Gynecologic cancer cell panel viability, ATPlite luminescence, 48 h; series mostly up to 57.5 µM
Summary of the method: as §2

[1] = Drug repurposing screens with cells derived from glioblastoma tumor samples (AID 1345199); details: GBM patient neurospheres viability, ATP luminescence, 48 h; note: % is set by controls: 0 for no effect and ±100 for the full control effect; nearly all actives have a fitted effect of over 40% in size
Summary of the method: (§3)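 Primary testing used CD133+ neurospheres from four GBM patients, seven concentrations, 48 h exposure and ATP-based viability; confirmation added three slower-growing patient lines.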

astro = test: as above; details: viability, ATP luminescence, 48 h; series mostly up to 45.9 µM
Summary of the method: as §3

[2] = biological target: Nuclear receptor subfamily 1 group I member 2 (Rattus norvegicus) (UniProt Q9R1A7); test: qHTS assay for small molecule activators of the rat pregnane X receptor (rPXR) signaling pathway (AID 651751; call rule not given here; note: 0% is about no effect); details: rPXR reporter cells, luciferase (One-Glo), 24 h
[3] = qHTS assay for small molecule activators of the human pregnane X receptor (PXR) signaling pathway (AID 720659; call rule not given here; note: 0% is about no effect)
WaGa = test: qHTS assay to identify novel small-molecules to repurpose for Merkel cell carcinoma treatment (AID 1296009); details: MCC and control cell lines, CellTiter-Glo viability, 72 h; series mostly up to 46 µM; note: nearly all actives have a fitted effect of over 60% in size; note: potency is the fitted concentration of half-maximal effect
Summary of the method: as §1

[4] = at 45.9 µM (top of the series), tumour line B
[5] = at 45.9 µM (top of the series), tumour line D
[6] = at 46 µM (top of the series), tumour line A

Chain of Nuclear receptor subfamily 1 group I member 2 (Rattus norvegicus) (Q9R1A7 whole entry, looked up): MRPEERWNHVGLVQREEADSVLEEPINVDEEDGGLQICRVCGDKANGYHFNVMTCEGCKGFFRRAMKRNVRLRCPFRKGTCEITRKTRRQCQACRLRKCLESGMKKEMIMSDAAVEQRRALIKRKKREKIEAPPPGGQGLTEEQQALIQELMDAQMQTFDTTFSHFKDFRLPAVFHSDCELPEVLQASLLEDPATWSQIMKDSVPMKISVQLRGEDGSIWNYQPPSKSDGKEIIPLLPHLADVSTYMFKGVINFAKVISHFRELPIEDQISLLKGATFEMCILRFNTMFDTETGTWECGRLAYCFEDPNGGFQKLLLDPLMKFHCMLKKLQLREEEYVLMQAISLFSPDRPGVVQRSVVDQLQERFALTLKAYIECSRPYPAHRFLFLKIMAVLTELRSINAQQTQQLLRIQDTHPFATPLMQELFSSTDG

NCCc1ccc(O)cc1
inactive: outcome (NIH3T3) | Potency (UISO) | Potency (C33A) | outcome (CAOV3) | outcome (CASKI) | Potency (Es-2) | Potency (HeLa) | outcome (Hek293T) | outcome (JEG-3) | Potency (OV90) | Potency (PA-1) | outcome (SKOV3) | Potency (Tov-21-G) | Potency (Tov112D) | activity, negative = cell killing [1, 4] -7.62% | activity, negative = cell killing [1, 5] 3.08% | activity, negative = cell killing [1, 6] -19.3% | Potency (astro) | max response [2] 0.0715% | outcome [3]

c1ccc2c(c1)sc1ccccc12
inactive: outcome (NIH3T3) | Potency (UISO) | Potency (WaGa) | Potency (C33A) | outcome (CASKI) | Potency (Es-2) | Potency (HeLa) | outcome (Hek293T) | outcome (JEG-3) | Potency (OV90) | Potency (PA-1) | outcome (SKOV3) | Potency (Tov-21-G) | Potency (Tov112D) | activity, negative = cell killing [1, 4] -12.7% | activity, negative = cell killing [1, 5] -8% | activity, negative = cell killing [1, 6] -9.49% | Potency (astro)

CC[N+]1(CC)CCC(OC(=O)C(O)(c2ccccc2)c2ccccc2)C1 (configuration not stated)
inactive: Potency (UISO) | Potency (WaGa) | Potency (C33A) | outcome (CAOV3) | outcome (CASKI) | Potency (Es-2) | Potency (HeLa) | outcome (Hek293T) | outcome (JEG-3) | Potency (OV90) | Potency (PA-1) | outcome (SKOV3) | Potency (Tov-21-G) | Potency (Tov112D)

O=C(O)c1ccc(=O)[nH]c1
inactive: outcome (NIH3T3) | Potency (UISO) | Potency (WaGa) | Potency (C33A) | outcome (CASKI) | Potency (Es-2) | Potency (HeLa) | outcome (Hek293T) | Potency (OV90) | Potency (PA-1) | Potency (Tov-21-G) | Potency (Tov112D)

CC(NC(C)(C)C)C(=O)c1cccc(Cl)c1 (configuration not stated)
inactive: outcome (NIH3T3) | Potency (UISO) | Potency (WaGa) | Potency (C33A) | outcome (CASKI) | Potency (Es-2) | Potency (HeLa) | outcome (Hek293T) | outcome (JEG-3) | Potency (OV90) | Potency (PA-1) | outcome (SKOV3) | Potency (Tov-21-G) | Potency (Tov112D) | activity, negative = cell killing [1, 4] -9.74% | activity, negative = cell killing [1, 5] 3.9%

c1ccc(N2CCNCC2)cc1
inactive: outcome (NIH3T3) | Potency (UISO) | Potency (WaGa) | Potency (C33A) | outcome (CAOV3) | outcome (CASKI) | Potency (Es-2) | Potency (HeLa) | outcome (Hek293T) | outcome (JEG-3) | Potency (OV90) | Potency (PA-1) | outcome (SKOV3) | Potency (Tov-21-G) | Potency (Tov112D)

C[C@]12CC[C@H]3[C@@H](CCC4=CC(=O)CC[C@@H]43)[C@@H]1CC[C@@H]2OC(=O)CCC1CCCCC1
active: Potency (WaGa) 18.8 µM | Potency (HeLa) 11.2 µM
inactive: outcome (NIH3T3) | Potency (C33A) | outcome (CAOV3) | outcome (CASKI) | Potency (Es-2) | outcome (Hek293T) | outcome (JEG-3) | Potency (OV90) | Potency (PA-1) | outcome (SKOV3) | Potency (Tov-21-G) | Potency (Tov112D)

O=C1OC(c2ccc(O)c(S(=O)(=O)O)c2)(c2ccc(O)c(S(=O)(=O)O)c2)c2c(Br)c(Br)c(Br)c(Br)c21
inactive: outcome (NIH3T3) | Potency (UISO) | Potency (WaGa) | Potency (C33A) | outcome (CASKI) | Potency (Es-2) | Potency (HeLa) | outcome (Hek293T) | outcome (JEG-3) | Potency (OV90) | Potency (PA-1) | outcome (SKOV3) | Potency (Tov-21-G) | Potency (Tov112D) | activity, negative = cell killing [1, 4] -1.68% | activity, negative = cell killing [1, 5] 0.706% | activity, negative = cell killing [1, 6] -10.6% | Potency (astro)

ClCCN1CCCC1
inactive: outcome (NIH3T3) | Potency (UISO) | Potency (WaGa) | Potency (C33A) | outcome (CAOV3) | outcome (CASKI) | Potency (Es-2) | Potency (HeLa) | outcome (Hek293T) | outcome (JEG-3) | Potency (OV90) | Potency (PA-1) | outcome (SKOV3) | Potency (Tov-21-G) | Potency (Tov112D)

CN1C(=O)NC(=O)C(C)(C2=CCCCC2)C1=O (configuration not stated)
inactive: outcome (NIH3T3) | Potency (UISO) | Potency (WaGa) | Potency (C33A) | outcome (CAOV3) | outcome (CASKI) | Potency (Es-2) | Potency (HeLa) | outcome (Hek293T) | outcome (JEG-3) | Potency (OV90) | Potency (PA-1) | outcome (SKOV3) | Potency (Tov-21-G) | Potency (Tov112D) | activity, negative = cell killing [1, 4] 16.4% and -21.6% | activity, negative = cell killing [1, 5] 3.59% and 4.39% | activity, negative = cell killing [1, 6] 3.99% | Potency (astro)

O=c1[nH]c2ccccc2n1C1CCNCC1
inactive: outcome (NIH3T3) | Potency (UISO) | Potency (WaGa) | Potency (C33A) | outcome (CAOV3) | outcome (CASKI) | Potency (Es-2) | Potency (HeLa) | outcome (Hek293T) | outcome (JEG-3) | Potency (OV90) | Potency (PA-1) | outcome (SKOV3) | Potency (Tov-21-G) | Potency (Tov112D)

CCC1(c2ccccc2)C(=O)N(COC)C(=O)N(COC)C1=O
inactive: outcome (NIH3T3) | Potency (UISO) | Potency (WaGa) | Potency (C33A) | outcome (CASKI) | Potency (Es-2) | Potency (HeLa) | outcome (Hek293T) | outcome (JEG-3) | Potency (OV90) | Potency (PA-1) | outcome (SKOV3) | Potency (Tov-21-G) | Potency (Tov112D) | activity, negative = cell killing [1, 4] -7.62% | activity, negative = cell killing [1, 5] 2.45% | activity, negative = cell killing [1, 6] -19.3% | Potency (astro)

CC(C)(C)NCC(O)c1cc(Cl)c(N)c(C(F)(F)F)c1 (configuration not stated)
inactive: outcome (NIH3T3) | Potency (UISO) | Potency (WaGa) | Potency (C33A) | outcome (CAOV3) | outcome (CASKI) | Potency (Es-2) | Potency (HeLa) | outcome (Hek293T) | outcome (JEG-3) | Potency (OV90) | Potency (PA-1) | outcome (SKOV3) | Potency (Tov-21-G) | Potency (Tov112D) | activity, negative = cell killing [1, 4] -7.42% | activity, negative = cell killing [1, 5] -9.1% | Potency (astro)

CCC(CC)(CNC(=O)CCCO)c1cccc(OC)c1
inactive: outcome (NIH3T3) | Potency (UISO) | Potency (WaGa) | Potency (C33A) | outcome (CAOV3) | outcome (CASKI) | Potency (Es-2) | Potency (HeLa) | outcome (Hek293T) | outcome (JEG-3) | Potency (OV90) | Potency (PA-1) | outcome (SKOV3) | Potency (Tov-21-G) | Potency (Tov112D)
